Where two headings read alike, the source gives them in different places.
What was measured:
[1] = tested on: DAPK2; settings: concentration: 1 μM, replicates: in singlicate; n = 1
[2] = tested on: DAPK3; settings: concentration: 1 μM, replicates: in singlicate; n = 1
[3] = tested on: T1, DCAMKL1; settings: concentration: 1 μM, replicates: in singlicate; n = 1
T1 construct: gene DCLK1

[4] = tested on: T2, DCAMKL2; settings: concentration: 1 μM, replicates: in singlicate; n = 1
T2 construct: gene DCLK2

[5] = tested on: T3, DCAMKL3; settings: concentration: 1 μM, replicates: in singlicate; n = 1
T3 construct: gene DCLK3

[6] = tested on: DDR1; settings: concentration: 1 μM, replicates: in singlicate; n = 1
[7] = tested on: DDR2; settings: concentration: 1 μM, replicates: in singlicate; n = 1
[8] = tested on: T4, DLK; settings: concentration: 1 μM, replicates: in singlicate; n = 1
T4 construct: gene MAP3K12

[9] = tested on: T5, DMPK2; settings: concentration: 1 μM, replicates: in singlicate; n = 1
T5 construct: gene CDC42BPG

[10] = tested on: DMPK; settings: concentration: 1 μM, replicates: in singlicate; n = 1
[11] = tested on: T6, DRAK1; settings: n = 1
T6 construct: gene STK17A

[12] = tested on: T7, DRAK2; settings: n = 1
T7 construct: gene STK17B

[13] = tested on: DYRK1A; settings: concentration: 1 μM, replicates: in singlicate; n = 1
[14] = tested on: DYRK1B; settings: concentration: 1 μM, replicates: in singlicate; n = 1
[15] = tested on: DYRK2; settings: concentration: 1 μM, replicates: in singlicate; n = 1
[16] = tested on: EGFR; settings: concentration: 1 μM, replicates: in singlicate; n = 1
[17] = tested on: EIF2AK1; settings: concentration: 1 μM, replicates: in singlicate; n = 1
[18] = tested on: EPHA1; settings: concentration: 1 μM, replicates: in singlicate; n = 1
[19] = tested on: EPHA2; settings: concentration: 1 μM, replicates: in singlicate; n = 1
[20] = tested on: EPHA3; settings: concentration: 1 μM, replicates: in singlicate; n = 1
[21] = concentration: 1 μM, replicates: in singlicate
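Also: KINOMEscan kinase panel screen.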

## COc1ccccc1-c1ccc2c(NC(=O)C3CC3)n[nH]c2n1 [SB-711239]
[1]
  %Inh: 11%
[2]
  %Inh: 3%
[3]
  %Inh: 0%
[4]
  %Inh: 3%
[5]
  %Inh: 0%
[6]
  %Inh: 10%
[7]
  %Inh: 22%
[8]
  %Inh: 5%
[9]
  %Inh: 0%
[10]
  %Inh: 1%
[11]; [21]
  %Inh: 5%
[12]; [21]
  %Inh: 0%
[13]
  %Inh: 12%
[14]
  %Inh: 16%
[15]
  %Inh: 2%
[16]
  %Inh: 2%
[17]
  %Inh: 0%
[18]
  %Inh: 0%
[19]
  %Inh: 18%
[20]
  %Inh: 0%

## COc1ccc2nc(-c3cccc(C)n3)nc(Nc3ccncc3)c2c1 [GSK204919]
[1]
  %Inh: 0%
[2]
  %Inh: 22%
[3]
  %Inh: 5%
[4]
  %Inh: 26%
[5]
  %Inh: 0%
[6]
  %Inh: 58%
[7]
  %Inh: 5%
[8]
  %Inh: 8%
[9]
  %Inh: 91.1%
[10]
  %Inh: 0%
[11]; [21]
  %Inh: 0%
[12]; [21]
  %Inh: 0%
[13]
  %Inh: 24%
[14]
  %Inh: 0%
[15]
  %Inh: 0%
[16]
  %Inh: 20%
[17]
  %Inh: 0%
[18]
  %Inh: 0%
[19]
  %Inh: 20%
[20]
  %Inh: 0%

## CC(C)(C)c1ccc(C(=O)Nc2cn3cc(Cl)ccc3n2)cc1
[1]
  %Inh: 0%
[2]
  %Inh: 3%
[3]
  %Inh: 15%
[4]
  %Inh: 0%
[5]
  %Inh: 18%
[6]
  %Inh: 0%
[7]
  %Inh: 20%
[8]
  %Inh: 0%
[9]
  %Inh: 0%
[10]
  %Inh: 0%
[11]; [21]
  %Inh: 5%
[12]; [21]
  %Inh: 20%
[13]
  %Inh: 47%
[14]
  %Inh: 65%
[15]
  %Inh: 0%
[16]
  %Inh: 0%
[17]
  %Inh: 0%
[18]
  %Inh: 0%
[19]
  %Inh: 0%
[20]
  %Inh: 65%

## O=C(O)COc1ncnc2cc(-c3ccc4[nH]ncc4c3)sc12
[1]
  %Inh: 0%
[2]
  %Inh: 5%
[3]
  %Inh: 0%
[4]
  %Inh: 2%
[5]
  %Inh: 8%
[6]
  %Inh: 0%
[7]
  %Inh: 7%
[8]
  %Inh: 34%
[9]
  %Inh: 3%
[10]
  %Inh: 13%
[11]; 1 µM
  %Inh: 83%
[12]; 1 µM
  %Inh: 99.3%
[13]
  %Inh: 67%
[14]
  %Inh: 41%
[15]
  %Inh: 66%
[16]
  %Inh: 0%
[17]
  %Inh: 0%
[18]
  %Inh: 15%
[19]
  %Inh: 10%
[20]
  %Inh: 10%

## Cn1cncc1-c1ccc2ncnc(Nc3ccc(OCc4ccccc4)cc3)c2c1 [GW320571]
[1]
  %Inh: 0%
[2]
  %Inh: 56%
[3]
  %Inh: 0%
[4]
  %Inh: 0%
[5]
  %Inh: 31%
[6]
  %Inh: 18%
[7]
  %Inh: 4%
[8]
  %Inh: 35%
[9]
  %Inh: 0%
[10]
  %Inh: 9%
[11]; [21]
  %Inh: 6%
[12]; [21]
  %Inh: 0%
[13]
  %Inh: 12%
[14]
  %Inh: 3%
[15]
  %Inh: 0%
[16]
  %Inh: 99.3%
[17]
  %Inh: 96.7%
[18]
  %Inh: 25%
[19]
  %Inh: 17%
[20]
  %Inh: 0%

## COc1ccccc1CNC(=O)c1cc(C(=O)c2ccccc2C)c[nH]1 [GSK364507]
[1]
  %Inh: 0%
[2]
  %Inh: 17%
[3]
  %Inh: 16%
[4]
  %Inh: 16%
[5]
  %Inh: 4%
[6]
  %Inh: 11%
[7]
  %Inh: 0%
[8]
  %Inh: 15%
[9]
  %Inh: 5%
[10]
  %Inh: 0%
[11]; [21]
  %Inh: 1%
[12]; [21]
  %Inh: 12%
[13]
  %Inh: 17%
[14]
  %Inh: 19%
[15]
  %Inh: 0%
[16]
  %Inh: 36%
[17]
  %Inh: 0%
[18]
  %Inh: 25%
[19]
  %Inh: 13%
[20]
  %Inh: 0%

## Cc1ccccc1-n1cnc2c(N)ncnc21 [SKF-97510]
[1]
  %Inh: 10%
[2]
  %Inh: 12%
[3]
  %Inh: 0%
[4]
  %Inh: 0%
[5]
  %Inh: 0%
[6]
  %Inh: 11%
[7]
  %Inh: 0%
[8]
  %Inh: 0%
[9]
  %Inh: 0%
[10]
  %Inh: 0%
[11]; [21]
  %Inh: 0%
[12]; [21]
  %Inh: 47%
[13]
  %Inh: 0%
[14]
  %Inh: 0%
[15]
  %Inh: 0%
[16]
  %Inh: 0%
[17]
  %Inh: 0%
[18]
  %Inh: 0%
[19]
  %Inh: 0%
[20]
  %Inh: 0%

## CS(=O)(=O)c1ccc(-c2c(-c3ncn[nH]3)sc(N3CCOCC3)c2C#N)cc1
[1]
  %Inh: 0%
[2]
  %Inh: 0%
[3]
  %Inh: 19%
[4]
  %Inh: 23%
[5]
  %Inh: 19%
[6]
  %Inh: 0%
[7]
  %Inh: 18%
[8]
  %Inh: 53%
[9]
  %Inh: 15%
[10]
  %Inh: 0%
[11]; [21]
  %Inh: 8%
[12]; [21]
  %Inh: 0%
[13]
  %Inh: 1%
[14]
  %Inh: 0%
[15]
  %Inh: 14%
[16]
  %Inh: 12%
[17]
  %Inh: 21%
[18]
  %Inh: 24%
[19]
  %Inh: 19%
[20]
  %Inh: 0%

## C[C@@H]1CCCCN1c1cc(-c2ccc3c(N)n[nH]c3c2)nc(N)n1 [GSK2258759]
[1]
  %Inh: 0%
[2]
  %Inh: 19%
[3]
  %Inh: 2%
[4]
  %Inh: 0%
[5]
  %Inh: 0%
[6]
  %Inh: 0%
[7]
  %Inh: 0%
[8]
  %Inh: 21%
[9]
  %Inh: 0%
[10]
  %Inh: 0%
[11]; [21]
  %Inh: 96%
[12]; [21]
  %Inh: 0%
[13]
  %Inh: 0%
[14]
  %Inh: 0%
[15]
  %Inh: 10%
[16]
  %Inh: 18%
[17]
  %Inh: 0%
[18]
  %Inh: 8%
[19]
  %Inh: 0%
[20]
  %Inh: 7%

## Clc1cc(Cl)cc(Nc2ccnc(Nc3cc(Cl)cc(Cl)c3)n2)c1 [GSK175726]
[1]
  %Inh: 19%
[2]
  %Inh: 23%
[3]
  %Inh: 0%
[4]
  %Inh: 0%
[5]
  %Inh: 0%
[6]
  %Inh: 6%
[7]
  %Inh: 24%
[8]
  %Inh: 11%
[9]
  %Inh: 18%
[10]
  %Inh: 0%
[11]; [21]
  %Inh: 0%
[12]; [21]
  %Inh: 6%
[13]
  %Inh: 0%
[14]
  %Inh: 19%
[15]
  %Inh: 0%
[16]
  %Inh: 38%
[17]
  %Inh: 0%
[18]
  %Inh: 54%
[19]
  %Inh: 46%
[20]
  %Inh: 21%

## Cc1cccc(-c2nc(-c3ccc(S(C)(=O)=O)cc3)sc2-c2ccnc(NCCc3ccccc3)c2)c1
[1]
  %Inh: 15%
[2]
  %Inh: 0%
[3]
  %Inh: 5%
[4]
  %Inh: 0%
[5]
  %Inh: 8%
[6]
  %Inh: 98.1%
[7]
  %Inh: 79%
[8]
  %Inh: 0%
[9]
  %Inh: 10%
[10]
  %Inh: 16%
[11]; [21]
  %Inh: 0%
[12]; [21]
  %Inh: 10%
[13]
  %Inh: 0%
[14]
  %Inh: 51%
[15]
  %Inh: 0%
[16]
  %Inh: 0%
[17]
  %Inh: 1%
[18]
  %Inh: 0%
[19]
  %Inh: 0%
[20]
  %Inh: 9%

— publication PMC5540273 (PLoS ONE, 2017)
